Assay results as given in PubChem BioAssay AID1025 (Sanford-Burnham Center for Chemical Genomics, 2008).
Among all 96,000 compounds or so, fewer than 10 were called active.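 The calls were made as follows: active = activation factor of at least 2 at 5 µM in the primary screen; inactive = the rest.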 The list is a sample of the results.

molecular target: Cytochrome P450 2C19 (Homo sapiens) (UniProt P33261); experiment: human CYP2C19 activators, primary screen, biochemical, luminescence (AID 1025); details: recombinant CYP2C19, luciferin-H EGE luminescence; at 5 µM; stronger effect = higher value; 0 = fully inhibited enzyme, 1 = untreated enzyme;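 also: 0 = wells with 2.5 mM tranylcypromine and 1 = vehicle-only wells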
Sequence (P33261 whole entry, looked up): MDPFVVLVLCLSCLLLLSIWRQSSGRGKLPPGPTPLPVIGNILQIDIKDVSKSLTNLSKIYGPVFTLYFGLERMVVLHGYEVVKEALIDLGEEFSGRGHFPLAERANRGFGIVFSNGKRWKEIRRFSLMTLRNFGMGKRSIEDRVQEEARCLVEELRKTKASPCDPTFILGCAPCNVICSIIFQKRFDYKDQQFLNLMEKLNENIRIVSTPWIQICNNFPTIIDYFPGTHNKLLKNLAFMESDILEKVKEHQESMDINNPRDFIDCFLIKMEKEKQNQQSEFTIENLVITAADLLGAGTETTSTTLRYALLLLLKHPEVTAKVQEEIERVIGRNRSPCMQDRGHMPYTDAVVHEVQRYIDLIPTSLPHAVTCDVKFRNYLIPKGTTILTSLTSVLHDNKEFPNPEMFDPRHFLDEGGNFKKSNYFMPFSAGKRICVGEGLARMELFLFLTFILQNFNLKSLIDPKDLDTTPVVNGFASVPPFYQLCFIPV

Activation factor, inactive:
CCCNC(=O)c1ccccc1NC(=O)CSCc1ccc(OC)cc1 0.5
CC(C)NC(=O)C(=O)N/N=C/c1ccco1 1.1
CC(C)CCNC(=O)CC1C(=O)N(Cc2ccccc2)C(C)c2nc3ccccc3n21 (configuration not stated) 0.1
CCCCc1nc(NCCN)c(C#N)c2c1CSC(C)(C)C2 0.7
Cc1ccc(S(=O)(=O)NCC(C)NS(C)(=O)=O)cc1 (configuration not stated) 0.8
O=C(Nc1ccc(Sc2ccc(Br)cc2)cc1)c1ccco1 0.9
CCCn1nnnc1NC(=O)COc1ccc(Cl)cc1C 0.3
Cc1ccc(N(CC(=O)Nc2cccc(N(C)S(C)(=O)=O)c2)S(C)(=O)=O)cc1 1
O=C(NCCCCCCNC(=O)NCc1ccco1)NCc1ccco1 1.1
CCCCNC(=O)CCn1c(=S)[nH]c2cc3c(cc2c1=O)OCO3 0.6
CCC(=O)OCc1c(C(F)(F)F)nn(C)c1Oc1cccc(C(F)(F)F)c1 0.4
COc1ccc(N(CC(=O)N/N=C/c2cccs2)S(=O)(=O)c2ccc(OC)c(OC)c2)cc1 0
CCc1c(C)sc(NC(=O)c2cccs2)c1C(N)=O 0.2
Cc1nnc(NCCO)c2ccccc12 0.9
COc1cc(/C=N/NC(=O)Nc2ccccc2)ccc1OCCOc1ccccc1C 1
Cc1[nH]nc(-c2ccc(OCc3cnn(-c4ccccc4)c3)cc2O)c1Oc1ccc(Cl)cc1 0.8
COc1ccc2c(c1)SC(C)CC2=O (configuration not stated) 0.2
COC(=O)Nc1ccc(S(=O)(=O)N2CCN(CCN3C(=O)C4C5C=CC(C5)C4C3=O)CC2)cc1 (configuration not stated) 0.9
Cc1ccc(O)c(CNc2nc3ccccc3n2C)c1 0.6
CSc1ccc(CCNC(=O)C2CCN(c3nnc(-n4cccc4)s3)CC2)cc1 0.7
O=C(CCc1ccc(S(=O)(=O)NC2CCCCC2)cc1)NCc1ccccc1 0.4
O=c1[nH]c2c(c(=O)n1Cc1ccccc1)CCC2 1
Cc1ccc2nc(/C(C#N)=C\c3ccc(OC(=O)c4cccs4)cc3)[nH]c2c1 0.5
O=C(/C=C/c1ccccc1)c1ccoc1 0.7
CN1C2CCC1/C(=C\c1ccccc1Cl)C(=O)/C2=C\c1ccccc1Cl 1.1
CC(N=Cc1nc(-c2ccccc2)oc1O)c1ccccc1 (configuration not stated) 0.3
O=C(NCN1CCN(CCO)CC1)c1cnccn1 1.1
CC(Oc1ccc(Cl)cc1Cl)C(=O)/C=C/N(C)C (configuration not stated) 0.4
CN(C)/C=C(\C#N)C(=O)c1cccnc1Oc1cccc(F)c1 0.6
CC1CCC(N2CC(=O)N(Cc3ccc4c(c3)OCO4)C(c3ccc(F)cc3)C2=O)CC1 (configuration not stated) 0.8
C/C(=N\NC(=O)c1ccccc1C)c1ccc(N2CCOCC2)cc1 1
C=CCOc1cccc(CNn2cn[nH]c2=S)c1 0.7
COc1cc(OC)cc(C(=O)NC(=S)N2CCN(c3ccc(C(F)(F)F)cc3[N+](=O)[O-])CC2)c1 0.8
Cc1ccc(N(Cc2ccc(C(=O)Nc3ccccc3C(=O)NCc3ccco3)cc2)S(C)(=O)=O)cc1C 0.1
Cc1cc(=O)oc2ccc(OCC(=O)O)cc12 1
NC(=O)c1c(NC(=O)CSc2nnc(-c3ccco3)n2N)sc2c1CCCC2 0.7
O=C(O)/C=C/C(=O)Nc1ccc(F)cc1F 0.9
Clc1ccc(COn2c(-c3ccc(Cl)cc3Cl)nc3ncccc32)cc1 0
CCOCCn1c(C(C)C)nc2ccccc21 0.8
O=C(CCc1ccc(S(=O)(=O)N2CCOCC2)cc1)Nc1ccc2ccccc2c1 0.4
CCC(CC)C(=O)N1CC(=O)Nc2ccc(Br)cc2C1c1ccccc1 (configuration not stated) 0.5
CC(N)C12CC3CC(CC(O)(C3)C1)C2 (configuration not stated) 0.9
COc1ccc(C(=O)CN(C(=O)c2ccc(Cl)cc2)N2C(=O)c3ccccc3C2=O)cc1 0.6
O=C(CCN1c2ccccc2Sc2ccccc21)Nc1ccccc1 0.2
CCOc1cc(CNCCN(C)C)c(Cl)cc1OCC(=O)NCCc1ccccc1 1
Cc1cc(C(=O)Nc2c(C)nn(Cc3ccccc3)c2C)on1 0.9
CC(C)CNC(=S)NNC(=O)c1ccccc1OC(F)F 0.8
Cc1ccccc1NC(=O)C(C)c1ccc(-c2ccccc2)c(F)c1 (configuration not stated) 0.9
Cc1ccc(CS(=O)(=O)CCC(=O)NC2CC2)cc1 0.9
O=C(NC1CCCCC1)C1CC(=O)N(CCc2ccccc2)C1 (configuration not stated) 1.1
Cc1ccc(C2NC(=S)NC3=C2N2CCC3CC2)cc1 (configuration not stated) 1.1
C/C(=N\NS(=O)(=O)c1ccc(Br)cc1)c1cccs1 0.3
CC1(C)CC(CC(=O)O)C(=O)O1 (configuration not stated) 1.1
CCOC(=O)c1cnc(SC)nc1Sc1ccc(Cl)cc1Cl 0.7
CS(=O)(=O)N(CC(=O)Nc1ccc(F)cc1F)c1cccc([N+](=O)[O-])c1 0.4
CSc1ccccc1NC(=O)c1cc(C2CC2)on1 0.7
O=C(/C=C\NCC(=O)c1ccccc1)c1ccccc1 0.5
O=C(NCc1ccccn1)c1cc(-c2ccccc2Cl)on1 0.9
COc1cc(/C=N\NC(=O)CNC(=O)c2cccc([N+](=O)[O-])c2)ccc1O 0.8
COc1ccc(CC(=O)Nc2sc(Cc3ccccc3)c(C)c2C(N)=O)cc1 1
FC(F)(F)c1nnc2ccc(N3CCN(c4ccccc4)CC3)nn12 0.7
CC1CC(C)CN(C(=O)CSc2nnc(CSc3ncccn3)n2C)C1 (configuration not stated) 1.1
Cc1cc2[nH]ncc2cc1NC(=S)NC(=O)c1ccccc1 0
CCCCCCSc1nsc(N)n1 0.5
COc1cccc(-c2cc(C(=O)N/N=C/c3ccc(OC)c(COC(C)=O)c3)c3ccccc3n2)c1 0.5
CC1=NN(C(=O)Cc2ccc(C)cc2)C(O)(c2cccnc2)C1 (configuration not stated) 0.4
ONC(=Nc1ccccc1)c1ccccc1Cl 0.7
Oc1ccccc1CNc1ncc(Br)cc1Br 0.6
Cc1nc(SCC(=O)N2CC(=O)Nc3ccccc32)c2c(C)c(C)sc2n1 0.5
COc1ccc(C(=S)Nc2ccccc2)cc1 0.3
N#Cc1ccc(-c2ccc(F)cc2)nc1Sc1ccccc1 1
OCCNc1nc2ccccc2n1-c1ncnc2sc3c(c12)CCC3 1.1
O=C(Nc1ccc(Br)cc1)c1cccc(NC(=O)C2C3CC4OC(=O)C2C4C3)c1 (configuration not stated) 0.8
Cc1ccc(NC(=O)N2CCC(c3nc4c(nnn4Cc4c(F)cccc4Cl)c(=O)[nH]3)CC2)cc1 0
O=C(NC1CCc2ccccc21)C12CN(Cc3ccccc3)CC1C(c1cccc([N+](=O)[O-])c1)=NO2 (configuration not stated) 0.9
S=C1NC(c2ccccc2)=NCN1c1ccc(Br)cc1 0.5
COC(=O)c1ccc(CSc2nc3cc(Cl)ccc3o2)cc1 1.1
O=C(NCCc1ccccc1)c1ccc(NC2=NC3CS(=O)(=O)CC3S2)cc1 (configuration not stated) 0.9
Cn1nc(-c2ccccc2)c(CSc2cccc(Cl)c2)c1Cl 0.5
CC1(C)COC(c2cccn2Cc2ccccc2Cl)=N1 1
S=c1[nH]nc(-c2ccc(Cl)cc2)n1CC1CCCO1 (configuration not stated) 0.6
Cc1ccc(C2CC2C(=O)NN)cc1 (configuration not stated) 0.5
N=c1c2c(-c3ccccc3)c(-c3ccccc3)oc2ncn1Cc1ccco1 0.8
O=c1[nH]c(CCl)nc2cc(-c3ccc(Cl)cc3)sc12 0.7
CCCSC(=S)NC1CCS(=O)(=O)C1 (configuration not stated) 0.9
CC(Sc1nnc(Cc2ccc([N+](=O)[O-])cc2)o1)C(N)=O (configuration not stated) 0.8
Cc1ccc(NC(=S)NCCN2CCOCC2)cc1 0.8
Cc1cnc(NC(=O)CSc2nnc(C)s2)s1 0.8
Cc1ccc(N2C(=O)C(Cc3ccccc3)NC2=S)cc1 (configuration not stated) 0.6
CC1=C(C)CC(C(=O)NNC(=O)c2ccccc2O)C(C(=O)O)C1 (configuration not stated) 1.1
CCN(CC(=O)Nc1ccccc1OC)C(=O)Cn1cnc2ccccc2c1=O 1
O=c1[nH][nH]c(C(F)(F)F)c1C=NCc1ccccc1Cl 0.1
COC(=O)c1sc2ncccc2c1OCc1ccc(Cl)cc1Cl 1
CCOC(=O)C1Sc2[nH]c(=O)sc2C(c2ccc(Cl)cc2)C1C(=O)OCC (configuration not stated) 0.8
C=CCN(N=Nc1cccc([N+](=O)[O-])c1)c1cccc([N+](=O)[O-])c1 0.8
CC(CC(=O)Nc1cc(C(F)(F)F)ccc1Cl)c1ccccc1 (configuration not stated) 0.4
C(=N/N1CCN(c2ccccc2)CC1)/c1cccs1 0.5
CC1(C)CC(=O)C(C=NCCN2CCN(C(=S)Nc3cccc(Cl)c3)CC2)=C(O)C1 0.4
O=C(C1=C(O)C(=O)N(Cc2ccccc2)C1c1ccco1)c1ccco1 (configuration not stated) 1.2
Nc1nc(C23CC4CC(CC(C4)C2)C3)cs1 0.6
CC(C)N(c1ccccc1)c1ncnc(NCCC(=O)O)c1[N+](=O)[O-] 0.4
CC1=C(C(N)=O)C(c2sccc2C)n2nnnc2N1 (configuration not stated) 0.9
